The record followed here is PubChem BioAssay (Tox21).

SMILES strings stand for the structures. Inconclusive results are not listed. Entries that show only a call come without a potency. Calls of active or inactive are those of the source. The call rests on the fitted dose curve; in most records, active means well fitted inhibition curve with a large enough effect in the signal ratio in the repeat runs; inconclusive means weak or mixed curves, or effect the other way; inactive means flat fitted curve, though single readings scatter; the % refers to the signal ratio.
Potency means the concentration at half of the fitted maximal effect.

The assay in a line: qHTS assay for small molecule disruptors of the mitochondrial membrane potential (AID 720635). Conditions: HepG2 mitochondrial membrane potential, Mito-MPS dye ratio; series mostly up to 83.2 µM. The source says: U.S. Tox21 Program National Center for Advancing Translational Sciences [NCATS] NIH Chemical Genomics Center [NCGC] U.S. Environmental Protection Agency [EPA] National Institutes of Environmental Health Sciences [NIEHS] National Toxicology Program [NTP] U.S. Food and Drug Administration [FDA] Tox21 Assay Overview: Mitochondrial membrane potential (MMP), one of the parameters for mitochondrial function, is generated by mitochondrial electron transport chain that creates an electrochemical gradient by a series of redox reactions. This gradient drives the synthesis of ATP, a crucial molecule for various cellular processes. Measuring MMP in living cells is commonly used to assess the effect of chemicals on mitochondrial function. […] The dye accumulates in the mitochondria of healthy cells as aggregates, with red fluorescence. The mitochondrial potential collapses and the dye can no longer accumulate in the mitochondria and remains in the cytoplasm in monomers, with green fluorescence.
Tox21 Assay Protocol Summary: 2,000 HepG2 cells in 5 uL/well were dispensed into black, clear-bottom 1536-well plates using a Multidrop Combi (Thermo Scientific) dispenser. The assay plates were incubated overnight at 37C to allow cells to attach to the wells, followed by the transfer of 23 nL compound or DMSO vehicle by a pin tool (Kalypsys). The plates were incubated for 1 hr at 37C and 5% CO2, followed by the addition of 5 uL of 2X Mito-MPS dye (BD Biosciences) into each well using Flying Reagent Dispenser (Aurora Discovery) and then following 30 min incubation at 37C. Fluorescence intensity (490nm excitation and 535nm emission for monomers; and 540nm excitation and 590nm emissions for aggregates) was measured using an Envision plate reader.
Background: Quantitative high-throughput screening tests each substance at several concentrations.
Take `OCCCCCCCl`: the Potency entry is “inactive”.
Under `CCCCC(=O)N(C)C` stands “inactive”.
Under `Nc1cc(C(=O)O)ccc1Cl` stands “inactive”.
Under `C/C=C(\C)C(=O)OCC/C=C\CC` stands “inactive”.
For the compound `CCCCC(C)C(=O)O` (stereo not given), the Potency result is “inactive”.
The value for `Cc1ccccc1C` was “inactive”; that for `CCCCCCCCCCCCCCCC(=O)NCCO` was “inactive”; that for `CCS(=O)(=O)CCn1c([N+](=O)[O-])cnc1C` was “inactive”.
For `O=C(O)c1ccccc1C(=O)Nc1ccc(S(=O)(=O)Nc2nccs2)cc1`, the Potency result is “inactive”.
Under `C=CCOC(=O)c1ccc(C(=O)OCC=C)c(C(=O)OCC=C)c1` stands “inactive”.
On to `O=C(O)C(=O)Nc1cccc(-c2nn[nH]n2)c1`, for which the Potency result was “inactive”.
In the case of `COC(OC)C(C)c1ccccc1` (stereo not given), the Potency entry was “inactive”.
For `O=P(O)(O)OCC(O)CO` (stereo not given), the Potency entry is “inactive”.
Under `CC1(N)CCC(C(C)(C)N)CC1` (stereo not given) stands “inactive”; under `CC(=O)OC(C)c1ccccc1` (stereo not given), “inactive”; under `Cc1cccc(Nc2ccncc2S(=O)(=O)NC(=O)NC(C)C)c1`, “inactive”.
Under `CCOC(=O)CC#N` stands “inactive”.
Under `CCC(C)(C)C1CCC(=O)CC1` stands “inactive”.
Regarding `CO[Si](CCCS)(OC)OC`, the Potency entry was “inactive”.
As to `COc1cccc2sc(N)nc12`, the Potency was 43.5 µM (active).
In the case of `CCCCOC(=O)[C@@H](C)Oc1ccc(Oc2ccc(C(F)(F)F)cn2)cc1`, the Potency result is “inactive”.
Under `COc1cc([N+](=O)[O-])ccc1N` stands “inactive”.
Take `O=C1OC(=O)c2ccccc21`: the Potency entry was “inactive”.
On to `CCCCCCCCCCCCC1CO1` (stereo not given), for which the Potency entry was “inactive”.
Under `C=C(C)C(=O)OC` stands “inactive”.
On to `O=C1c2ccccc2-c2ccccc21`, for which the Potency was 55.9 µM (active).
With `C1CCN2C[C@@H]3C[C@@H](CN4CCCC[C@@H]34)[C@H]2C1`, the Potency result is “inactive”.
The value for `C[C@H](CCC(=O)NCC(=O)O)[C@H]1CC[C@H]2[C@@H]3[C@H](O)C[C@@H]4C[C@H](O)CC[C@]4(C)[C@H]3C[C@H](O)[C@]12C` was “inactive”; that for `C1=C\CC/C=C\CC/1` was “inactive”.
Turning to `CC(C)(c1ccc(Oc2ccc3c(c2)C(=O)OC3=O)cc1)c1ccc(Oc2ccc3c(c2)C(=O)OC3=O)cc1`, the Potency result is “inactive”.
For the compound `CC(=O)c1ccc2c(c1)CCCC2`, the Potency entry is “inactive”.
For the compound `CCC(C)N` (stereo not given), the Potency result was “inactive”.
Under `O=C1CC[C@H](C(=O)N2CCCCC2)N1` stands “inactive”; under `CC1CCC(C(C)(C)S)C(=O)C1` (stereo not given), “inactive”; under `CCCCCCCCCCCCC`, “inactive”.
`O=C(Nc1cccc(C2=NCCN2)c1)Nc1cccc(C2=NCCN2)c1`: the Potency entry was “inactive”.
The value for `O=c1[nH]c(=O)c2ccccc2o1` was “inactive”.
Under `COC(=O)CCC(=O)O` stands “inactive”.
Turning to `CC1=CC[C@H](CC=O)C1(C)C`, the Potency entry is “inactive”.
The value for `CO[Si](CCCCl)(OC)OC` was 60.2 µM (active).
